Screening data deposited in PubChem BioAssay by National Center for Advancing Translational Sciences (NCATS).
GPR32 ag: activates human resolvin D1 receptor GPR32. CHO-K1 GPR32 beta-arrestin PathHunter luminescence, 90 min; zero percent set by DMSO-only wells. O75388. AID 1346428. hit rate 2.5% among 48,000. activation, % at 76.9 µM;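 active = activation of at least 60% and not above a set upper limit, about 1 call in 100 departs from these limits; inconclusive = activation of 40% to 60%, or above that upper limit; inactive = activation under 40%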; also: 0% is about no effect
Target sequence (O75388 whole entry, looked up): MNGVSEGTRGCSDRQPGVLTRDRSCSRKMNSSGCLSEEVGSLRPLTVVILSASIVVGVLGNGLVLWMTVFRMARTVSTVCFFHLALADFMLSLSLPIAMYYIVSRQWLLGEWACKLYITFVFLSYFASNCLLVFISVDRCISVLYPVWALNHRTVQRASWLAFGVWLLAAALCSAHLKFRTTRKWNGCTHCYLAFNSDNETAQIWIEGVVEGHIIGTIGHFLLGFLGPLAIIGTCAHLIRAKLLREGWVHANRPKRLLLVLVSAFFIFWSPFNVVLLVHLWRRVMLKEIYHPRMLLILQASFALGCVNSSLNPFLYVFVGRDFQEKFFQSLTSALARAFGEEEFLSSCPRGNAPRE
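Engineered CHO-K1 line co-expressing GPR32-ProLink and EA-beta-arrestin. Compound treatment lasted 90 min at 37 °C. Luminescence was recorded after 1 h with substrate at ambient temperature, relative to DMSO basal wells.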
HTT-AS act: activators of huntingtin-antisense promoter activity. HEK293 HTT-AS promoter firefly luciferase reporter, 24 h; response scale: percent change from vehicle, -100% = no light. Potency, µM (highest dose often 57.5 µM), for inactives: at the top dose activity change, positive = activation, actives largely listed as activators. hit rate 0.24% among 48,000; also: potency is read from the fitted curve at half-maximal effect; nearly all actives have a fitted effect of over 55% in size
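Firefly luciferase readout (Dual-Glo, 10 min RT) after 24 h, 37 °C compound exposure (final up to 57.5 uM) of HEK293 reporter cells cultured 24 h beforehand; PTC124 at 50 uM final as control inhibitor; activity scaled vehicle 0%, zero RLU -100%.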
HTT promoter inh: inhibitors of huntingtin promoter activity. AID 1508623. Potency, µM (series often up to 57.5 µM), inactives show top-dose activity change, negative = inhibition, hits mostly inhibitors. hit rate 0.93% among 48,000. HEK293 HTT promoter firefly luciferase reporter, 24 h; also: potency is read from the fitted curve at half-maximal effect; nearly all actives have a fitted effect of over 50% in size
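Quantitative HTS used concentration series of up to 57.5 uM final on HEK293 luciferase reporter cells, 24 h at 37 degrees C. Readout was Dual-Glo firefly luminescence.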
Starred values were filed as active, the others as inactive; ? = inconclusive; · = no result shown; ! = a repeat was not active; [ ] = another dose, or the depositor's remark. Sampled rows, rich in hits. Any-hit rate of the full collection: about 3.7%. Unless noted, calls follow the shape of the dose curve; as a rule, active = well fitted curve in the direction sought with a large enough effect; inconclusive = small, poorly fitted or top-dose-only effect, or another doubt; inactive = no such curve, though single readings can be large; an effect the other way counts as inactive or inconclusive.

SMILES | GPR32 ag | HTT-AS act | HTT promoter inh
COc1cccc(NC(=O)C2CCN(c3nn4cc(-c5ccc(F)cc5)nc4s3)CC2)c1 | -1.5 | -3.1% | -27.0%
NS(=O)(=O)c1ccc(NC(=O)CN2C(=O)COc3ccc(Cl)cc32)cc1 | 92.8* | -9.3% | -16.0%[11.5 µM]
Nc1c(C(=O)c2ccccc2)sc(Nc2ccc(Cl)c(Cl)c2)c1C(=O)Nc1ccccc1 | -105.0 | -42.8% | 28.2µM*
CC(C)Oc1ccc(CNC(=O)Cn2nc(N3CCN(c4ccccc4)CC3)ccc2=O)cc1 | 67.9* | -28.5% | -15.2%
FC(F)(F)c1cccc(Nc2nc3nonc3nc2Nc2ccc(Cl)cc2)c1 | -23.3 | -93.5% | 0.355µM*
CCC(=O)Nc1cccc(-c2cn3c(C)csc3n2)c1 | 17.1 | 12.2% | 20.4%
Cc1ccc(Nc2ncnc3sc4c(c23)CCC(C)C4)cc1C (configuration not stated) | ? | -3.1% | -5.3%
COc1ccc(-c2cc(C(=O)N3CCN(c4ccccc4OC)CC3)c3cc(C(C)C)ccc3n2)cc1 | 4.2 | -22.6% | ?
O=c1[nH]c(=O)c2ccccc2o1 | -2.3 | -6.2% | -0.7%
CCOC(=O)c1ccc(N2C(=O)c3n[nH]c(-c4ccco4)c3C2c2ccccc2OC)cc1 (configuration not stated) | 33.8 | -63.5% | ?
COc1ccc(C2CC(=O)c3c([nH]c(C(=O)OCc4ccccc4)c3C)C2)cc1 (configuration not stated) | 30.5 | -20.6% | -18.5%
COc1ccc(OC)c(-c2nnc3ccc(-c4ccc(OC)c(O[C@@H]5CCOC5)c4)nn23)c1 | · | -31.3% | ?
COc1ccc(NC(=O)C2CCN(S(=O)(=O)c3cc(-c4noc(C)n4)ccc3C)CC2)cc1 | 9.0 | -33.9% | ?
Cc1ccc(Cl)c(Nc2ccccc2C(=O)O)c1Cl | 103.0*! | -9.2% | -1.0%
CCN(CC)S(=O)(=O)c1ccc2c(c1)N(CC(=O)N1CCN(c3cc(Cl)ccc3C)CC1)C(=O)CO2 | -8.1 | -10.6% | -9.0%
COc1cc(C)c(Sc2cnc(NC(=O)c3ccc(CNC(C)C(C)(C)C)cc3)s2)cc1C(=O)N1CCN(C(C)=O)CC1 (configuration not stated) | · | -8.5% | -23.5%
COc1ccc(S(=O)(=O)N2CCC(c3nnc(-c4ccccc4C)o3)CC2)c(OC)c1 | 15.5 | -30.8% | ?
Cc1ccc(NC(=O)CC2Oc3ccc(C)cc3NC2=O)c(C)c1 (configuration not stated) | 0.2 | -19.2% | -18.8%
Cc1ccc(NC(=O)C2CCN(c3nc(-c4ccc(C(C)C)cc4)no3)CC2)c(Cl)c1 | -9.1 | -90.0% | 0.1µM*
Cc1cc(C)cc(OCC(=O)N2CCC(c3nc4ccccc4s3)CC2)c1 | 25.0 | -9.5%[11.5 µM] | -9.5%
Cc1oc(-c2cccc(Cl)c2)nc1CN1CCCC(C(=O)NCc2ccc(F)cc2)C1 (configuration not stated) | 70.5* | -17.6% | 1.0%
Cc1ccc(-n2ncc3c(N4CCN(Cc5ccccc5)CC4)ncnc32)cc1C | 75.3* | 0.0% | ?
O=C(NCCN1CCCCC1)c1ccc(Cn2c(SCc3ccc(F)cc3)nc3cccnc32)cc1 | -6.5 | ? | 47.6%
COc1ccc(C2C=C(c3ccccc3)Nc3nc(NS(=O)(=O)c4ccc(Cl)cc4)nn32)cc1 (configuration not stated) | ? | -11.1% | -11.6%
CCCN1C(=O)c2[nH]nc(-c3ccc(F)cc3)c2C1c1ccccn1 (configuration not stated) | -25.1 | -17.4% | -4.2%
SMILES | GPR32 ag | HTT-AS act | HTT promoter inh
CCCCCn1c(=O)[nH]c2cc(C(=O)N3CCN(c4ccccc4)CC3)ccc2c1=O | 26.5 | -7.1% | -8.7%
Cc1[nH]c(=O)[nH]c(=O)c1S(=O)(=O)N1CCN(c2cccc(Cl)c2)CC1 | 9.3 | -3.7% | -1.1%
Cc1oc(-c2ccc(Cl)cc2)nc1CN1CCCC(C(=O)NCc2ccccc2)C1 (configuration not stated) | 106.4* | -39.6% | ?
COc1ccc(-c2noc(CSc3nnc(C)n3-c3ccc(C)cc3)n2)cc1OC | 2.0 | -37.0% | ?
CCc1ccc(NC(=O)CN2C(=O)c3cccc4cccc2c34)cc1 | 120.2* | · | ·
COc1ccc(CC(=O)NCCc2sc(-c3ccc(Cl)cc3)nc2C)cc1OC | 91.5* | -40.9% | -50.9%
CCCOc1cccc(C(=O)Nc2cccc(-c3nc4ncccc4o3)c2C)c1 | 22.1 | -9.4% | -4.9%
Cc1c(CCOc2ccc(C(=O)O)cc2)c2cc(Cl)ccc2n1C(c1ccccc1)c1ccccc1 | · | -11.7% | -3.3%
O=C(NCCc1csc(-c2ccc(F)cc2)n1)c1ccc(Br)o1 | ? | -21.2% | ?
CCc1ccc(NC(=O)c2sc3nc(C)c(Cl)c(C)c3c2NC(=O)c2ccccc2OC)cc1 | -0.8 | -1.0% | 1.5%
N#CSCC(=O)O | 15.3 | 0.4% | 3.2%
O=C(Nc1ccc(SC(F)F)cc1)c1cc(-c2ccc3c(c2)OCCO3)on1 | -6.2 | -63.8% | 10µM*
COCCn1ccc2c(OCC(=O)Nc3cccc(OC)c3)cccc2c1=O | 72.7* | -18.9% | 0.0%
Cc1ccccc1Cn1ccn(-c2ccc(F)c(F)c2)c(=O)c1=O | -5.0 | 1.0% | -3.2%
OCc1cnc(SCc2cccc(F)c2)n1Cc1ccc(F)cc1 | 88.6* | -31.5% | -18.6%
CCOC(=O)c1cc(-c2ccc(OC)cc2)n(CCC(=O)NC2CCC(C)CC2)c1C (configuration not stated) | -29.3 | -15.9% | -10.5%
CCOC(=O)C1=C(CN2CCN(c3ccc(C)cc3C)CC2)NC(=O)NC1c1ccc(OC)cc1 (configuration not stated) | -36.4 | -37.1% | 28.2µM*
CCN(c1cc(C)cc(C)c1)S(=O)(=O)c1nnc(NC(=O)c2cccs2)s1 | 33.7 | -20.7% | -7.9%
COc1cc(Nc2ncc(F)c(Nc3ccc4c(n3)N(COP(=O)(O)O)C(=O)C(C)(C)O4)n2)cc(OC)c1OC | · | -26.2% | -2.7%
COc1cccc(Nc2c3c(nc4nncn24)CCC3)c1 | -8.0 | -18.6% | -16.8%
Cc1cnc(Nc2ccc(F)cc2Cl)nc1-c1c[nH]c(C(=O)N[C@H](CO)c2cccc(Cl)c2)c1 | · | -57.2% | ?
Cc1ccc(S(=O)(=O)Nc2nc3n(n2)C(c2ccc(Cl)cc2)C=C(c2ccccc2)N3)cc1 (configuration not stated) | 88.5* | -14.0% | -15.2%
CCCNc1nc2c(c(=O)n(C)c(=O)n2C)n1CC(O)COc1ccccc1 (configuration not stated) | 8.1 | -12.4% | -5.0%
C[C@]1(c2nc3c(C(N)=O)cccc3[nH]2)CCCN1 | · | -9.0% | -8.2%
CCN(C(=O)CSc1nc(-c2ccccc2)no1)c1cccc(C)c1 | ? | -75.7% | 3.16µM*
OC[C@H](Cc1ccccc1)Nc1nc(Oc2ccc3c(c2)CCC3)nc2c1ncn2Cc1ccc(-c2ccccc2)cc1 | · | -28.3% | -9.3%
O=C(c1cncc(Br)c1)N1CCC(N2CCCC2)CC1 | · | -0.6% | 5.6%
CC[C@H]1OC(=O)[C@H](C)C(=O)[C@H](C)[C@@H](O[C@H]2O[C@H](C)C[C@H](N(C)C)[C@@H]2O)[C@](C)(OC)C[C@@H](C)C(=O)[C@H](C)[C@H]2N(CCCCn3cnc(-c4cccnc4)c3)C(=O)O[C@]12C | · | -27.4% | -15.4%
O=C(CSc1ncc2c(n1)-c1ccccc1N(Cc1ccc(F)cc1)S2(=O)=O)c1ccc(Cl)cc1 | -3.0 | 16.2% | -16.2%
CCN1CCC(N(Cc2ccc3c(c2)OCO3)C(=O)Nc2ccc(Br)c(C)c2)CC1 | 80.0* | -19.1% | -20.6%
